Assay results taken from PubChem BioAssay AID1347426 (Functional Genomics Laboratory (NCATS/FGL), 2020).
Among all 31,000 sequences or so, about 1,400 (4.5%) were called active.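 How the source made its calls: active means median seed-adjusted z-score above 1 or below -1; inactive means the rest.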 The sample as a whole holds a higher share of actives than the screen did.

Experiment: Novel Modifiers of Survival Motor Neuron (SMN) Protein: Gene Identification via Genome-wide siRNA Screen;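 further: luminescence tracks full-length SMN protein made from the SMN2 reporter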
Conditions: HEK293T SMN2-luciferase reporter, siRNA knockdown, 72 h; actives lie on both sides
In short: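 HEK293T cells stably carrying an SMN2 promoter/splicing cassette–luciferase reporter were reverse-transfected with 1 pmol siRNA per well (druggable-genome library, 3 siRNAs per gene) and grown 72 h at 37 °C. Luminescence, normalized to negative-control siRNA and log10-transformed, was scored as MAD.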

Sequence | median seed-adjusted z-score
GCCUGGAUAACAUCACUGATT against AIM2 | 0.0646 (inactive)
GGAUUAUCUCCUCAUUACATT against MCF2L2 | -0.465 (inactive)
ACAGCGAGGUCAAAAGAAATT against HSD11B1 | -0.174 (inactive)
UGCACAUCAAGUAUCCUAATT against SLC30A10 | 0.523 (inactive)
CGUCCAAGAUCGAACCCAUTT against HIRA | 0.286 (inactive)
GCAUUCACCAGAACGAGAATT against RIMS1 | 0 (inactive)
GAUGAUUACCUGCAGAGCATT against MYD88 | -0.365 (inactive)
GGCCUAUGCAAAAAGAGGATT against BAD | 0 (inactive)
CAGCCUACUUCAUAGCCUATT against GPR50 | -0.0348 (inactive)
GACGUGGAGUUGAUAAAGATT against DSC3 | 0.18 (inactive)
GAGGUACGCUGGUUCUACATT against DDHD1 | 0 (inactive)
GCCUCAAGGUUCACCUGAATT against PRDM1 | -0.16 (inactive)
GAGGGACUAUUUCACGAAATT against PARD3B | 0.306 (inactive)
GGGCAGAUGACACCUUUGATT against TCEB2 | 1.28 (active)
GAACAACCUGGAGAAAUAUTT against ENDOG | -0.336 (inactive)
GAACCUACAUCAUCAGUAUTT against GJA1 | 0.348 (inactive)
GCAGCGUAGUUUUUGCGGATT against DOCK2 | 0.151 (inactive)
GCCUAUAGGAUUGAACCAATT against DDHD2 | 0.447 (inactive)
GGAUGGGCCUUGAAGCCUUTT against GPR97 | -0.0155 (inactive)
AGAUGGAGUUUGAUCCUAATT against POLR2G | -4.19 (active)
CCUUCUCAAUGGAUUCCAATT against VN1R1 | 0.531 (inactive)
GAGCCACACUUUCAAGUAATT against CRIP1 | -0.622 (inactive)

Sequence | median seed-adjusted z-score
AGAGCGACCUCACCACCAATT against RAB1B | 1.55 (active)
CAUGGAAGAUCUGACCAUATT against MEOX2 | 1.36 (active)
CUACUUUUAUCUUGCAUAATT against ZNF264 | 0.617 (inactive)
GCUUAUCUCGGCAAUCAAATT against PAPPA2 | -0.173 (inactive)
GAAUCAUAAUCGCUCCUUUTT against SPRR1A | -0.0536 (inactive)
CAUUCACGAUCUUCCCGUATT against MYO16 | -0.072 (inactive)
CCAGAGCAAAGGCUAUGAATT against ZNF350 | 0.133 (inactive)
GCACGGAAAUUCUACAAGATT against ABCA4 | -1.09 (active)
CAAGUUCUAUCACUCCUUUTT against IRX2 | -0.409 (inactive)
CAGGUGCUUCGUUUCCUGATT against ARHGAP1 | -1.14 (active)
GGUCAUGAUUGCUAUCCUUTT against TAAR9 | -1.07 (active)
GCUUUUGCAUGGAUGUGCATT against ELTD1 | 0.387 (inactive)
GAGUGAUUCUAGCCUCUAATT against SEC61A1 | 0.312 (inactive)
GGCUCUCGUAUGUAACGUATT against USP24 | 0.101 (inactive)
GUCUAUCUCUUGUCUAAAATT against HYAL4 | -0.236 (inactive)
GAAGAUGUAUGGAAUUCUUTT against DARC | 0.0814 (inactive)
CCCUACAUGUGAACAACGATT against PRPF8 | -1.54 (active)
CAGGUACAGCGCAUCGUUATT against EDC4 | 0 (inactive)
GUGCCUUGCUAUUCUAAGATT against NEUROD1 | 0 (inactive)
UCACUGAAAUGAAACUGGUTT against ACBD4 | -0.363 (inactive)
GAUCGAAUCUUUAAGGUCUTT against EIF2C1 | 0.215 (inactive)
CCGUAUAUCUGGUGGUUAUTT against PLOD2 | -0.281 (inactive)

Sequence | median seed-adjusted z-score
CCAUUGAAGUGGUUAAGAATT against CCNE2 | 0.801 (inactive)
CACAAGAUAUCAGGAGAAATT against FCRL2 | -0.294 (inactive)
GCUUUUACAACAUUUCGAATT against SLC30A4 | 0.158 (inactive)
AGUAUACGCUGCCCUCAUATT against RNASE3 | 0.588 (inactive)
GGCUAGCUGAUAUCAGUUUTT against DDX31 | 0.0144 (inactive)
UGGGUUGGAUGAUACCUUATT against GATA5 | 0.15 (inactive)
CCAUCGGAAUCUUGACGAATT against MX1 | -1.49 (active)
GCUCAACAGUCCCUAGUUATT against RSC1A1 | 0.438 (inactive)
UGACCACACUUCUCAGCUATT against IL9R | -1.33 (active)
CAAAGUAUCUGGAGAACCATT against KIF2C | 0.0122 (inactive)
GAUGAUUACAUAUCAGAGATT against ZNF630 | -0.533 (inactive)
UGAAUUACCUGGACCGUUUTT against CCND2 | -0.819 (inactive)
GCAGUAAUGUUGAUAUAGATT against VDAC3 | 0.646 (inactive)
CAGCAUACAUGUUUAGUGATT against TRPC6 | -0.527 (inactive)
CUAUCAAUCCCAGCACUAATT against CDKL3 | 0.243 (inactive)
GGAGUUAAGAAUAUUAUGATT against VAMP8 | -0.184 (inactive)
CAGACAUGAAGUAUAAGAATT against TCEA2 | 0.552 (inactive)
GCCCAACAGUCAUUCAACATT against CHMP5 | 0 (inactive)
GCAGCUCCAGUAACCUCAATT against ZNF683 | -0.452 (inactive)
GGCUCAACGUAUAAGCGAATT against PIP5K1B | 0.0917 (inactive)
GAGCUUAGUGAUAAUAUAATT against ANP32E | -0.0648 (inactive)
GGUUCAUGUUUGCAAUCUUTT against POLR2B | -4.81 (active)

Sequence | median seed-adjusted z-score
CCCAGAAGAUUACCUUUGATT against NARG1L | 0.0121 (inactive)
GGAUUCAACUUUACAAGAATT against BTD | -0.165 (inactive)
GAGUGUUCAGCAAACCGUATT against MED20 | -1.66 (active)
GUCUGUCAAUGUACCUUCUTT against 3-Mar | 0.069 (inactive)
CGAUAGUGAGUAUAUCAGUTT against ZMYND8 | -0.065 (inactive)
AGACAAUUUGUAACUAGAATT against NEUROD2 | -0.103 (inactive)
GGUCUAACUCAAUAAUGGATT against REV3L | 0.062 (inactive)
GCUCAGAAGCAGUAAUGCATT against PQBP1 | -1.12 (active)
GGACUGAUUGGACUCCCAUTT against TNFRSF11A | -0.0833 (inactive)
GCCUCUAAGAGCUGAGAGATT against PRSS33 | -0.588 (inactive)
CCUUCUACAACACCAAGAATT against AGPAT2 | 0.38 (inactive)
GAAUGUCCCUGCUCCACAATT against SNAI1 | 0.0196 (inactive)
AAUGCAUUGUGAACCCAUUTT against GNGT2 | -0.289 (inactive)
CUAUAUCUCCAACACUUUUTT against SMARCD3 | 0.247 (inactive)
GGAUUACAGCAGGUGCAGATT against MED8 | -1.61 (active)
GCAACCUUCUAACUACGGUTT against HNRNPA2B1 | 1.33 (active)
GUGCAUGUAUGAAGCCGAATT against NDUFB10 | -0.39 (inactive)
GCAUCGCUGUAGGUUUUGATT against THBS2 | -0.721 (inactive)
AGACGACGGCGAUGAGGAATT against RALY | 0 (inactive)
GUGGUGCAGUUUUUCGUAATT against THOC2 | -1.22 (active)
CAGGAUCUGUUCAACCAAATT against VWA2 | 0.584 (inactive)
GAAGAGCAGUGUACCAUCATT against STARD8 | -0.135 (inactive)

Sequence | median seed-adjusted z-score
GGCUGGUACCUGGAUGAGATT against FTCD | -0.27 (inactive)
GGAGUUUCCAGAUCUCAAATT against LGR6 | 0.237 (inactive)
GGAUAACUUCUCCUUGUCATT against PRM3 | 0.249 (inactive)
GUUGUGGUCUGAUCAGUUATT against TUBA1A | 0.284 (inactive)
CAACCUUAUUAUCAUUGAATT against SF3B3 | -2.53 (active)
GAUCCUAAAUCAUGACUUATT against COX6B1 | -0.706 (inactive)
GGUGUAAUAAUGUCCUUUATT against SNRPF | -2.66 (active)
GAUUUCUAAUUAACACAAUTT against POLR1D | -0.0409 (inactive)
CCUUCAUCCGUAUCAUGGATT against POLD1 | -0.715 (inactive)
GGAAAAACCUUCUACCUGATT against ZNF12 | -0.144 (inactive)
GUACCCUGGAGGAAAGCGATT against GNRH2 | 1.13 (active)
CAACUAGUGGAGAAGAUCATT against FAM63B | 0.111 (inactive)
GCAAUCGGGUGGUAUCAUATT against COPS5 | -0.124 (inactive)
GGAGAAGGAUGGAACUCUUTT against SPATA21 | -1.03 (active)
CGACACUGCCGAAUGGAAATT against SRCRB4D | -0.0568 (inactive)
CUCCUGCUGCAAAACAAUATT against SLC25A6 | -0.928 (inactive)
GCAAGAGAAUUAGAUCAGATT against SLC16A12 | 0.0219 (inactive)
GAUACGAAAUGGUGUUAAATT against POLG2 | 0 (inactive)
GCACGAGGCUGGUACAGUUTT against MFNG | 0.377 (inactive)
GCAGCAUGAGAAUGUCAAATT against GPD1 | 0.558 (inactive)
CCCAAUGCCUGUUUAUUCATT against POLR2J3 | -5.42 (active)
